Inconclusive results are not listed. Calls of active or inactive are those of the source. Rule for the calls, unless noted: active = hit-call score of the fitted dose curve at least 0.9, where 1 is the maximum; inactive = score below 0.9.
What was measured:
[1] = APR_HepG2_CellCycleArrest_1hr: Apredica 1-hour HepG2 Assay for Cell Cycle Arrest (AID 2282666); conditions: high-content imaging, actives raise or lower the signal
How it was run: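 Cell cycle arrest scored from nuclear DNA content (Hoechst 33342) using high-content imaging of fixed HepG2 cells after 1 h treatment across 0.39–200 uM, in duplicate. Gain or loss fitted relative to 0.5% DMSO.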

[2] = ACEA_ER_80hr: ACEA Biosciences xCELLigence Real-Time Cell Analysis on Estrogen Receptor Agonism for Proliferation (AID 2282667; active = hit-call score of the fitted dose curve at least 0.9, where 1 is the maximum); conditions: T47D proliferation, impedance (xCELLigence), 80 h
How it was run: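 T-47D cells monitored by electrical impedance (xCELLigence) with compound present throughout; 80 h timepoint, positive-direction fitting versus DMSO. Eight-point 1:4 dilutions from 100 uM final, duplicate plates.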

[3] = APR_HepG2_MicrotubuleCSK_1hr: Apredica 1-hour HepG2 Assay for Microtubule CSK Stabilty (AID 2282669); conditions: HepG2 microtubule cytoskeleton imaging, actives raise or lower the signal
How it was run: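 Alpha-tubulin immunofluorescence, imaged by automated high-content microscopy with Hoechst nuclear segmentation, measured cytoskeletal change after 1 h dosing of HepG2 at 0.39–200 uM in 0.5% DMSO. Activity fitted in both directions relative to DMSO.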

[4] = APR_HepG2_MitoMass_1hr: Apredica 1-hour HepG2 Assay for Mitochondrial Mass (AID 2282674); conditions: high-content imaging, actives raise or lower the signal
How it was run: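 Mitochondrial mass is taken from MitoTracker Red CMXRos (250 nM, 30 min, pre-fixation) fluorescence imaged at 20x in HepG2 cells. Exposure lasted 1 hr across ten concentrations, 0.39 to 200 uM, 0.5% DMSO; DMSO baseline, bidirectional fitting.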

[5] = APR_HepG2_CellCycleArrest_24hr: Apredica 24-hour HepG2 Assay for Cell Cycle Arrest (AID 2282905); conditions: imaging, actives raise or lower the signal;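 note: cell cycle arrest scored as ratio of 2N to 4N nuclear DNA content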
How it was run: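 Readout: Hoechst 33342 nuclear DNA content by high-content fluorescent imaging, six images/well, 20x. Human HepG2 liver cells, 24 hr compound exposure, 0.39–200 uM, final DMSO 0.5% v/v. Gain or loss fitted relative to DMSO baseline.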

[6] = APR_HepG2_StressKinase_1hr: Apredica 1-hour HepG2 Assay for Stress Kinase (AID 2282906); conditions: HepG2 stress kinase (phospho-c-Jun) imaging, actives raise or lower the signal
How it was run: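 High-content imaging of phospho-c-Jun immunostaining (with Hoechst nuclear identification) after a 1 h exposure of HepG2 cells to 10 concentrations from 0.39 to 200 uM, final DMSO 0.5%. Fitted bidirectionally against DMSO.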

[7] = APR_HepG2_NuclearSize_24hr: Apredica 24-hour HepG2 Assay for Nuclear Size (AID 2282907); conditions: high-content imaging, actives raise or lower the signal
How it was run: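 Read-out: nuclear diameter from Hoechst 33342 (2 ug/mL) imaging of fixed HepG2 cells, 20x, six fields/well. Compounds ran at 0.39–200 uM for 24 hr, 0.5% DMSO final. Gain or loss was fitted bidirectionally relative to the DMSO baseline.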

[8] = APR_HepG2_CellLoss_24hr: Apredica 24-hour HepG2 Assay for Cell Loss (AID 2282908); conditions: high-content imaging;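 for AC50: fit in both directions so a hit may be cell loss or gain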
How it was run: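 Read-out: Hoechst 33342-stained nuclei counted by automated fluorescence imaging after formaldehyde fixation and Triton permeabilization. Ten concentrations, 0.39 to 200 uM, duplicate wells, 0.5% DMSO final. Gain or loss of signal fitted relative to DMSO baseline.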

[9] = APR_HepG2_MicrotubuleCSK_24hr: Apredica 24-hour HepG2 Assay for Microtubule CSK Stabilty (AID 2282909); conditions: HepG2 microtubule cytoskeleton imaging, actives raise or lower the signal
How it was run: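 Read-out: alpha-tubulin immunofluorescence intensity by automated high-content imaging of fixed HepG2 cells after 24 h compound treatment. Ten concentrations, 0.39 to 200 uM, in duplicate; DMSO 0.5% v/v. Taxol positive control; DMSO-normalized bidirectional curve fitting.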

[10] = APR_HepG2_MitoticArrest_24hr: Apredica 24-hour HepG2 Assay for Mitotic Arrest (AID 2282910); conditions: high-content imaging, actives raise or lower the signal
How it was run: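 High-content imaging of fixed HepG2 cells labeled with Hoechst 33342 and anti-phospho-histone H3, after 24 h treatment. Ten concentrations 0.39 to 200 uM in duplicate, final DMSO 0.5%; changes fitted both directions relative to DMSO.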

[11] = APR_HepG2_MitoMembPot_24hr: Apredica 24-hour HepG2 Assay for Mitochondrial Membrane Potential (AID 2282911); conditions: imaging, actives raise or lower the signal
How it was run: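 HepG2 cells exposed 24 h to 0.39–200 uM compounds in duplicate, 0.5% v/v DMSO final. MitoTracker Red CMXRos 250 nM loaded 30 min before formaldehyde fixation; high-content imaging at 20x, bidirectional fit versus DMSO.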

[12] = APR_HepG2_MitoMass_24hr: Apredica 24-hour HepG2 Assay for Mitochondrial Mass (AID 2282912); conditions: high-content imaging, actives raise or lower the signal
How it was run: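 HepG2, 24 hr dosing, 10 concentrations 0.39–200 uM in duplicate, DMSO 0.5% final. MitoTracker Red CMXRos 250 nM, 30 min pre-fix; 3.7% formaldehyde fix. Imaging-based fluorescence intensity; gain/loss fit vs DMSO baseline.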

[13] = APR_HepG2_CellCycleArrest_72hr: Apredica 72-hour HepG2 Assay for Cell Cycle Arrest (AID 2282914); conditions: high-content imaging, actives raise or lower the signal
How it was run: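 HepG2 cells exposed 72 h in duplicate to 0.39–200 uM compound, 0.5% DMSO final. Formaldehyde-fixed, Hoechst 33342-stained nuclei imaged at 20x, six fields per well; DNA content per valid cell quantified by cell-cycle image analysis, bidirectional fit versus DMSO.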

[14] = APR_HepG2_CellLoss_1hr: Apredica 1-hour HepG2 Assay for Cell Loss (AID 2282668); conditions: high-content imaging;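 note: curves fitted both ways against DMSO so gain or loss of cells counts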
How it was run: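 Cell number comes from high-content imaging of Hoechst-labelled nuclei in fixed HepG2 cells. Cells were exposed for 1 h to ten concentrations from 0.39 to 200 uM in 0.5% DMSO. Gain or loss was fitted against DMSO controls.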

[15] = APR_HepG2_p53Act_1hr: Apredica 1-hour HepG2 Assay for p53 Activation (AID 2282671); conditions: high-content imaging, actives raise or lower the signal
How it was run: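 After 1 h exposure (0.39–200 uM, 0.5% DMSO final, duplicates), fixed HepG2 cells were labelled with anti-p53 antibody plus Hoechst nuclear stain. Fluorescence quantified by automated 20x imaging; changes fitted in both directions against DMSO.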

[16] = APR_HepG2_MitoMembPot_1hr: Apredica 1-hour HepG2 Assay for Mitochondrial Membrane Potential (AID 2282675); conditions: imaging, actives raise or lower the signal
How it was run: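 Mitochondrial membrane potential read as MitoTracker Red CMXRos intensity by automated imaging of fixed HepG2 cells. Dye at 250 nM for 30 min pre-fixation; compounds 0.39 to 200 uM for 1 hour, duplicate wells, 0.5% DMSO.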

[17] = APR_HepG2_p53Act_24hr: Apredica 24-hour HepG2 Assay for p53 Activation (AID 2282913); conditions: high-content imaging, actives raise or lower the signal;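 note: p53 protein immunofluorescence averaged per cell in HepG2 with Hoechst nuclei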
How it was run: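 HepG2 cells exposed 24 h to compounds at 0.39–200 uM in duplicate, 0.5% v/v DMSO final; fixed, permeabilized, stained with anti-p53 antibody and Hoechst 33342; fluorescence imaging; bidirectional curve fit versus DMSO.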

[18] = APR_HepG2_NuclearSize_1hr: Apredica 1-hour HepG2 Assay for Nuclear Size (AID 2282670); conditions: high-content imaging, actives raise or lower the signal
How it was run: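 Nuclear size measured by high-content imaging of Hoechst 33342 nuclear stain after formaldehyde fixation; human HepG2 line exposed 1 hr to compounds at 0.39–200 uM in 0.5% DMSO, with bidirectional curve fitting relative to DMSO.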

[19] = APR_HepG2_MitoticArrest_1hr: Apredica 1-hour HepG2 Assay for Mitotic Arrest (AID 2282672); conditions: high-content imaging, actives raise or lower the signal
How it was run: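 Ten-point concentration series (0.39 to 200 uM, duplicates, 0.5% v/v DMSO) applied to human HepG2 liver cells for 1 hr. High-content imaging of phospho-histone H3 and Hoechst-stained nuclei after fixation and permeabilization; DMSO-normalised bidirectional fit.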

[20] = APR_HepG2_P-H2AX_1hr: Apredica 1-hour HepG2 Assay for H2AX Phosphorylation (AID 2282673); conditions: high-content imaging, actives raise or lower the signal
How it was run: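 Phospho-H2A.x immunofluorescence (1:200, FITC secondary) plus Hoechst nuclear stain, quantified by high-content imaging in HepG2 after 1 hr compound exposure. Ten concentrations, 0.39 to 200 uM, in duplicate with 0.5% DMSO; fit both directions against DMSO.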

Measured: AC50

Clc1ccccc1-c1nnc(-c2ccccc2Cl)nn1
active: [5] 67.6 µM | [11] 59.5 µM
not listed: [14] | [15] | [16] | [17] | [18] | [19] | [20]
inactive: all other assays above

CNC(=O)Oc1cccc(N=CN(C)C)c1
active: [8] 78.6 µM | [13] 64.1 µM
not listed: [2] | [4] | [18] | [19] | [20]
inactive: all other assays above

C[C@H]1[C@H](c2ccc(Cl)cc2)SC(=O)N1C(=O)NC1CCCCC1
not listed: [2] | [14] | [15] | [16] | [20]
inactive: all other assays above

CC1(c2ccc(Oc3ccccc3)cc2)OC(=O)N(Nc2ccccc2)C1=O (centres undefined)
active: [8] 120 µM | [9] 88.5 µM | [10] 98.3 µM | [11] 6.77 µM
not listed: [2] | [4] | [14] | [15] | [16] | [20]
inactive: all other assays above

N#CN
not listed: [4] | [14] | [15] | [17] | [18] | [19] | [20]
inactive: all other assays above

CCCN(CCOc1c(Cl)cc(Cl)cc1Cl)C(=O)n1ccnc1
active: [5] 101 µM | [8] 103 µM
not listed: [2] | [4] | [14] | [15] | [16]
inactive: all other assays above

CCCN(CCC)c1c([N+](=O)[O-])cc(C(F)(F)F)cc1[N+](=O)[O-]
active: [11] 118 µM
not listed: [4] | [14] | [15] | [16] | [17] | [18] | [19] | [20]
inactive: all other assays above

CCC(C)Nc1c([N+](=O)[O-])cc(C(C)(C)C)cc1[N+](=O)[O-] (centres undefined)
active: [5] 89 µM | [8] 45.8 µM | [9] 27.4 µM | [11] 100 µM | [13] 83.7 µM
inactive: [1] | [2] | [3] | [6] | [7] | [10] | [12]

COC(=O)c1ccccc1S(=O)(=O)NC(=O)N(C)c1nc(C)nc(OC)n1
not listed: [2] | [4] | [15] | [18] | [20]
inactive: all other assays above

O=C(O)C(F)(F)C(F)(F)C(F)(F)C(F)(F)C(F)(F)C(F)(F)C(F)(F)F
not listed: [2] | [4] | [15] | [18] | [20]
inactive: all other assays above

COP(=O)(OC)OC=C(Cl)Cl
active: [5] 99.1 µM | [8] 58.9 µM
not listed: [4] | [15] | [16] | [17] | [18] | [19] | [20]
inactive: all other assays above

CNC(=O)CSP(=S)(OC)OC
not listed: [4] | [15] | [16] | [17] | [18] | [19]
inactive: all other assays above

[2H]C1([2H])[n+]2ccccc2-c2cccc[n+]2C1([2H])[2H]
active: [13] 75.1 µM
not listed: [2] | [4] | [15] | [16] | [18] | [19] | [20]
inactive: all other assays above
